Laboratory results taken from the supplement of paper PMC8728848.
The full list was thinned out, with the strongest signals kept by preference.

Key:
Experiment in all cases: glycan array binding signal (z-score within array); higher = stronger binding
Settings in all cases: glycan notation: IUPAC condensed, linker removed
[1] = target: GalNAc(b1-4)GlcNAc(b1-2)Man(a1-3)[GalNAc(b1-4)GlcNAc(b1-2)Man(a1-6)]Man(b1-4)GlcNAc(b1-4)GlcNAc
How it was run: (§1)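 Arrays were curated from the Consortium for Functional Glycomics database, 3228 in total, and kept only where the protein sequence was available. Binding is expressed as a within-array Z-score. This score was averaged across arrays of the same protein sequence at different concentrations or buffers and across linkers, and negative values can be read as non-binding.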

[2] = target: GlcNAc(b1-2)[GlcNAc(b1-4)]Man(a1-3)[GlcNAc(b1-2)Man(a1-6)]Man(b1-4)GlcNAc(b1-4)GlcNAc
How it was run: as §1

GlcNAc(b1-3)Gal(b1-4)Glc = target: GlcNAc(b1-3)Gal(b1-4)Glc
How it was run: as §1

[3] = target: GlcNAc(b1-3)Gal(b1-4)GlcNAc(b1-3)Gal(b1-4)GlcNAc(b1-2)[GlcNAc(b1-3)Gal(b1-4)GlcNAc(b1-3)Gal(b1-4)GlcNAc(b1-6)]Man(a1-6)[GlcNAc(b1-3)Gal(b1-4)GlcNAc(b1-3)Gal(b1-4)GlcNAc(b1-2)Man(a1-3)]Man(b1-4)GlcNAc(b1-4)[Fuc(a1-6)]GlcNAc
How it was run: as §1

[4] = target: GlcNAc(b1-3)Gal(b1-4)GlcNAc(b1-3)Gal(b1-4)GlcNAc(b1-3)Gal(b1-4)GlcNAc(b1-2)[GlcNAc(b1-3)Gal(b1-4)GlcNAc(b1-3)Gal(b1-4)GlcNAc(b1-3)Gal(b1-4)GlcNAc(b1-6)]Man(a1-6)[GlcNAc(b1-3)Gal(b1-4)GlcNAc(b1-3)Gal(b1-4)GlcNAc(b1-3)Gal(b1-4)GlcNAc(b1-2)Man(a1-3)]Man(b1-4)GlcNAc(b1-4)[Fuc(a1-6)]GlcNAc
How it was run: as §1

[5] = target: GlcNAc(b1-3)Gal(b1-4)GlcNAc(b1-3)Gal(b1-4)GlcNAc(b1-3)Gal(b1-4)GlcNAc(b1-3)Gal(b1-4)GlcNAc(b1-2)[GlcNAc(b1-3)Gal(b1-4)GlcNAc(b1-3)Gal(b1-4)GlcNAc(b1-3)Gal(b1-4)GlcNAc(b1-3)Gal(b1-4)GlcNAc(b1-6)]Man(a1-6)[GlcNAc(b1-3)Gal(b1-4)GlcNAc(b1-3)Gal(b1-4)GlcNAc(b1-3)Gal(b1-4)GlcNAc(b1-3)Gal(b1-4)GlcNAc(b1-2)Man(a1-3)]Man(b1-4)GlcNAc(b1-4)[Fuc(a1-6)]GlcNAc
How it was run: as §1

[6] = target: GlcNAc(b1-3)[GlcNAc(b1-6)]Gal(b1-4)GlcNAc
How it was run: as §1

[7] = target: GlcNAc(b1-3)[GlcNAc(b1-6)]GlcNAc(b1-4)GlcNAc
How it was run: as §1

[8] = target: GlcNAc(b1-4)Gal(b1-4)GlcNAc
How it was run: as §1

[9] = target: GlcNAc(b1-4)GlcNAc(b1-4)GlcNAc(b1-4)GlcNAc(b1-4)GlcNAc(b1-4)GlcNAc
How it was run: as §1

[10] = target: Man(a1-3)[Man(a1-6)]Man(b1-4)GlcNAc(b1-4)[Fuc(a1-6)]GlcNAc
How it was run: as §1

[11] = target: Neu5Ac(a2-3)Gal(b1-3)GalNAc(b1-3)Gal(a1-4)Gal(b1-4)Glc
How it was run: as §1

[12] = target: Neu5Ac(a2-3)Gal(b1-3)GlcNAc(b1-2)Man(a1-3)[Neu5Ac(a2-3)Gal(b1-3)GlcNAc(b1-2)Man(a1-6)]Man(b1-4)GlcNAc(b1-4)GlcNAc
How it was run: as §1

[13] = target: Neu5Ac(a2-3)Gal(b1-4)GlcNAc(b1-2)[Neu5Ac(a2-3)Gal(b1-4)GlcNAc(b1-4)]Man(a1-3)[GlcNAc(b1-4)][Neu5Ac(a2-3)Gal(b1-4)GlcNAc(b1-4)Man(a1-6)]Man(b1-4)GlcNAc(b1-4)GlcNAc
How it was run: as §1

[14] = target: Neu5Ac(a2-3)Gal(b1-4)GlcNAc(b1-3)Gal(b1-4)GlcNAc(b1-3)Gal(b1-4)GlcNAc
How it was run: as §1

[15] = target: Neu5Ac(a2-3)Gal(b1-4)GlcNAc(b1-6)[Gal(b1-3)]GalNAc
How it was run: as §1

[16] = target: Neu5Ac(a2-6)Gal(b1-4)GlcNAc(b1-2)Man(a1-6)[Man(a1-3)]Man(b1-4)GlcNAc(b1-4)GlcNAc
How it was run: as §1

[17] = target: Neu5Ac(a2-6)Gal(b1-4)GlcNAc(b1-3)Gal(b1-4)[Fuc(a1-3)]GlcNAc(b1-3)Gal(b1-4)[Fuc(a1-3)]GlcNAc
How it was run: as §1

[18] = target: Neu5Ac(a2-8)Neu5Ac(a2-3)[Gal(b1-3)GalNAc(b1-4)]Gal(b1-4)Glc
How it was run: as §1

[19] = target: Neu5Ac(a2-8)Neu5Ac(a2-3)[GalNAc(b1-4)]Gal(b1-4)Glc
How it was run: as §1

[20] = target: Neu5Ac(a2-8)Neu5Ac(a2-8)Neu5Ac
How it was run: as §1

B1: Gal 8 (Homo sapiens) (protein)
chain: MLSLNNLQNIIYNPVIPYVGTIPDQLDPGTLIVICGHVPSDADRFQVDLQNGSSVKPRADVAFHFNPRFKRAGCIVCNTLINEKWGREEITYDTPFKREKSFEIVIMVLKDKFQVAVNGKHTLLYGHRIGPEKIDTLGIYGKVNIHSIGFSFSSDLQSTQASSLELTEISRENVPKSGTPQLQTVSPSWDLQGHGSETFCSVLWTRVFLEIAFCRPIGLTVASFQSLPFAARLNTPMGPGRTVVVKGEVNANAKSFNVDLLAGKSKDIALHLNPRLNIKAFVRNSFLQESWGEEERNITSFPFSPGMYFEMIIYCDVREFKVAVNGVHSLEYKHRFKELSSIDTLEINGDIHLLEVRSW
- glycan array binding signal (z-score) [1]: -0.353
- glycan array binding signal (z-score) [2]: -0.354
- glycan array binding signal (z-score) (GlcNAc(b1-3)Gal(b1-4)Glc): -0.338
- glycan array binding signal (z-score) [3]: 5.71
- glycan array binding signal (z-score) [4]: 4.87
- glycan array binding signal (z-score) [5]: 6.06
- glycan array binding signal (z-score) [6]: -0.41
- glycan array binding signal (z-score) [7]: -0.727
- glycan array binding signal (z-score) [8]: -0.2
- glycan array binding signal (z-score) [9]: -0.392
- glycan array binding signal (z-score) [10]: -0.357
- glycan array binding signal (z-score) [11]: 0.798
- glycan array binding signal (z-score) [12]: -0.328
- glycan array binding signal (z-score) [13]: -0.314
- glycan array binding signal (z-score) [14]: 2.12
- glycan array binding signal (z-score) [15]: -0.143
- glycan array binding signal (z-score) [16]: -0.357
- glycan array binding signal (z-score) [17]: -0.378
- glycan array binding signal (z-score) [18]: -0.355
- glycan array binding signal (z-score) [19]: -0.398
- glycan array binding signal (z-score) [20]: -0.396
